Compound activity from PubChem.
D1 antagonist: blocks dopamine activation of the human D1 receptor; HEK293 TREx D1 cells, calcium flux, dopamine EC80; stronger effect = lower value; 360,000 tested, 3.2% active; P21728; activity change, negative = inhibition, % at 10 µM; in the data active means activity change below about -30%; further: on the % scale 0 is the no-effect control and ±100 the full control effect
Target sequence (P21728 whole entry, looked up): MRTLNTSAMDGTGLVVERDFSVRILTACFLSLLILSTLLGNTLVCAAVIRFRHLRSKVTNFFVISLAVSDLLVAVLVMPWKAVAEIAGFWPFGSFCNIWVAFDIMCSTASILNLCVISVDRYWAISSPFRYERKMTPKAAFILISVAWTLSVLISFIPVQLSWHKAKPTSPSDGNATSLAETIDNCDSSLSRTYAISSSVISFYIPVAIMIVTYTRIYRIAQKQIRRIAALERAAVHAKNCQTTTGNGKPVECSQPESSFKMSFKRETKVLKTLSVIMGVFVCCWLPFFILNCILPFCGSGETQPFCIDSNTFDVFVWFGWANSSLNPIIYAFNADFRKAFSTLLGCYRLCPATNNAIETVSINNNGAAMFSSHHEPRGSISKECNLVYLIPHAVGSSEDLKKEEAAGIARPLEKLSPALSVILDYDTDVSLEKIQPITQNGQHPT
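Tetracycline-induced HEK293 T-REx cells with force-coupled D1 receptor were loaded with a no-wash calcium dye. Compound was added after a 10 s baseline and read kinetically for 180 s; EC80 dopamine was then added and calcium flux followed another 180 s.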
D1 PAM: enhances dopamine response at the human D1 receptor | HEK293 TREx D1 cells, calcium flux, dopamine EC20 potentiation | 360,000 tested, 0.036% active | potentiation, % at 10 µM | AID 504651 | P21728; in the data active means potentiation above about 30%; further: 0% is about no effect
TRHR agonist: TRH receptor (human) agonism. activation, % at 2 µM. AID 493084. P34981. 360,000 tested, 0.18% active. TRHR cells, calcium flux fluo-8, FDSS agonist mode; further: 0% is about no effect
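Steps: seed TRHR cells overnight; add fluo-8 no-wash Ca dye, RT 30 min–1.5 h; record 10 s baseline; pin-transfer compounds; monitor fluorescence 1 cycle/s for the agonist window. Calcium increases flag candidate agonists.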
TRHR PAM: allosteric enhancers of human TRH receptor. P34981. TRHR cells, fluo-8 calcium fluorescence, EC20 TRH enhancement. enhancement, % at 2 µM. 360,000 tested, 0.66% active; in the data active means enhancement above about 30%; further: 0% is about no effect
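Enhancer read-out: after compound pinning and an initial kinetic agonist-mode read, an EC20 of TRH (10 nM final) was injected and fluo-8 calcium signal (Ex 480/Em 530) followed at 1 s/cycle for 100 cycles in TRHR-expressing cells.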
D1 ag: agonists of human D1 dopamine receptor; AID 504660; activation, % at 2 µM; HEK293 T-REx D1 cells, calcium flux, agonist mode; 360,000 tested, 1% active; P21728; further: 0% is about no effect
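Tetracycline-induced HEK293 TREx D1 cells, force-coupled to calcium signalling, were dye-loaded with a no-wash calcium kit. Compound was pin-added after a 10 s baseline. Fluorescence was read kinetically at 1 cycle/s for 180 s, with calcium rises flagged as agonism.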
* marks the source's active call; other numbers are inactive results. Most compounds without a hit are left out; they make up all but 4.7% or so of the library. Unless noted, no stated cut-off is given here; in the data, active means activation above about 30%; inactive means the rest.

SMILES	D1 antagonist	D1 PAM	TRHR agonist	TRHR PAM	D1 ag
COCCNC(=O)C(OC(=O)c1cccs1)c1ccccc1 (stereo not drawn)	-36*	3	-1	-9	9
CC(C)(C)c1ccc(-c2nc(N)nc(N)n2)cc1	0	4	-1	4	2
N#C/C(=N/Nc1ccc(OC(F)(F)F)cc1)C(N)=S	-30*	-4	4	-7	40*
Cc1cc(O)c(NC(=O)c2cc([N+](=O)[O-])ccc2Cl)cc1C	-4	-3	-2	1	11
CCOc1ccc(NCc2cccn2-c2nnc(N3CCC(C(=O)NCCc4ccc(OC)c(OC)c4)CC3)s2)cc1	-31*	-3	1	-2	7
NC(=O)c1c(NC(=O)CN2CCCC2)sc2c1CCCC2	-18	1	0	2	-3
Cc1ccc(NS(=O)(=O)c2ccc(OCC(=O)NCC3CCCO3)cc2)cc1 (stereo not drawn)	-38*	-4	1	-3	10
Clc1cccc(C2=NC(c3cccs3)=Nc3ccc(Br)cc3N2)c1	9	1	0	-4	3
O=C(COC(=O)C1CCN(S(=O)(=O)c2cc([N+](=O)[O-])ccc2Cl)CC1)Nc1ncc(Cl)cc1Cl	-34*	2	-1	17	0
CCn1c(=O)n(-c2cccc(Cl)c2)c(=O)c2sc3ccccc3c21	-13	-1	-1	0	3
CCc1cccc(OCCCN2C(=O)NC(C)(C)C2=O)c1	-5	-4	2	-11	3
CN1CCN(C(=O)C2=C[C@@H](C3CC3)C[C@@H](OCc3ccc(CO)cc3)O2)CC1	12	3	0	31*	-4
CCC(C(=O)NC1CCCC1)N(C(=O)Cn1nnc(-c2ccc(OC)c(OC)c2)n1)c1cccc(O)c1 (stereo not drawn)	-4	-6	0	2	-1
Cc1cc(=O)[nH]c(-n2[nH]c3c(c2=O)CCCC3)n1	-37*	-4	0	1	21
COCCCNCCCCOc1ccc(Br)cc1C	-35*	-18	1	1	37*
CC(OC(=O)/C(C#N)=C/c1ccc(N(C)C)cc1)C(=O)N(C)c1ccccc1 (stereo not drawn)	-8	-5	49*	24	70*
CCC(Sc1nc2cc(OC)c(OC)cc2c(=O)n1CCc1ccc(OC)c(OC)c1)C(=O)NCCOC (stereo not drawn)	-30*	-7	0	-3	0
CN(Cc1cccs1)C(=O)c1cc(S(=O)(=O)N2CCOCC2)ccc1N1CCCC1	-31*	2	0	0	0
COc1ccc(Br)cc1S(=O)(=O)N(CC(=O)N1CCN(C)CC1)c1ccccc1	9	5	0	1	4
N[C@@H](Cc1ccc(O)cc1)c1nnc([C@H](CO)NC(=O)C2CCNCC2)o1	-12	-3	0	-2	-3
CCC(C)NC(=O)CNC(=O)c1nn(-c2ccc(OC)cc2)c(=O)c2ccccc12 (stereo not drawn)	-7	-5	0	8	0
O=C(C1CC1)N1CCc2cc(Br)cc(S(=O)(=O)Nc3ccc(C(F)(F)F)cc3)c21	-19	0	0	3	2
COc1ccc(-c2cn[nH]c2C)cc1	-37*	0	-1	31*	-1
Cn1c(C(=O)O)c(CC(=O)Nc2ccc(F)cc2F)c2ccccc21	-50*	-1	1	-2	0
O=C(Nc1cccc(O)c1)c1ccc(S(=O)(=O)N2CCCCCC2)cc1	-8	0	0	-4	0
SMILES	D1 antagonist	D1 PAM	TRHR agonist	TRHR PAM	D1 ag
COc1ccc(N2CCN(C(=O)CCS(=O)(=O)c3ccc(OC)cc3)CC2)cc1	-28	-5	0	0	0
O=C(CSC1=NC(=O)C(c2ccccc2)C(=O)N1)Nc1cccc(Cl)c1 (stereo not drawn)	-33*	-10	0	-1	1
COc1ccccc1CNC(=O)CSc1ncc2c(n1)-c1ccc(Cl)cc1N(Cc1ccccc1)S2(=O)=O	1	-2	-1	0	0
O=C(Nc1nc2c(F)cc(F)cc2s1)C1CCN(C(=O)c2ccc(F)cc2)CC1	0	-5	0	-5	6
Cc1ccc(S(=O)(=O)N2CCC(=O)N2)cc1	-68*	-11	1	3	2
O=C(COc1cccc(C(F)(F)F)c1)N1CCN(c2ccccc2O)CC1	-34*	-6	0	-4	12
COc1cc(Cl)c(NC(=O)CCS(=O)(=O)c2ccc3c(c2)NC(=O)CO3)c(OC)c1	14	-3	0	31*	-2
Cc1cc(C(=O)NC2CCCC(C)C2C)c2ccccc2n1 (stereo not drawn)	-31*	-12	0	-2	0
CN1CCN(C(=O)C2=C[C@@H](c3csc4ccccc34)C[C@@H](OCc3ccc(CO)cc3)O2)CC1	-5	-2	2	-6	41*
CCOCCCn1cc(C(=O)c2cc(Br)ccc2O)cc(C#N)c1=O	-36*	-10	0	5	21
C=C(C)c1cccc(C(C)(C)NC(=O)Nc2nncs2)c1	-28	-1	-1	6	1
O=C(NC1CCCC1)C(c1ccncc1)N(C(=O)c1csnn1)c1ccccc1F (stereo not drawn)	9	1	0	28	-2
Cc1ccc(CN(C(=O)COc2c(C)cccc2C)C2CCS(=O)(=O)C2)o1 (stereo not drawn)	-43*	2	-1	-5	-2
CCN1CCN(c2ncc3c(n2)CCN(Cc2ccc(OC(C)C)cc2)C3)CC1	-40*	-1	0	-2	1
CC(C)N1CCc2c(sc(NC(=O)c3ccc(S(=O)(=O)N4CCc5ccccc54)cc3)c2C(N)=O)C1	6	-3	24	-2	32*
Cc1ccc(C)c(N2CCN(CCCNC(=O)Cn3cccc3C(=O)c3ccccc3C)CC2)c1	-36*	-6	0	8	26
COC(=O)/C=C/c1ccc(-n2cncn2)cc1	-3	-3	0	-3	1
Cc1ccnc(N/C=C(/NC(=O)c2ccccc2)C(=O)N/N=C\c2ccc(F)cc2)n1	-37*	-7	-1	0	0
COc1cc(NC(=O)C2CCN(c3nc4ccccc4nc3C(F)(F)F)CC2)cc(OC)c1	9	0	0	-1	2
Cc1cc(S(=O)(=O)N2CCN=C2c2ccccc2)c(Cl)cc1Cl	4	-2	-1	-6	-1
O=C(CCS(=O)(=O)c1nc(-c2ccc3c(c2)OCO3)cc(C(F)(F)F)n1)Nc1ccc(Br)cc1	-13	3	0	-3	3
O=C(NCCCc1ccccc1)C1CCC(=O)N(Cc2ccc(Cl)cc2)C1 (stereo not drawn)	-41*	-3	0	-8	6
Cc1ccc(Nc2c(-c3ccc(C)s3)nc3ncccn23)cc1	5	-3	0	0	3
OCCN1CCN(CC/C=C2/c3ccccc3Sc3ccc(Cl)cc32)CC1	-100*	-5	-1	0	27
COc1ccc(C2Nc3ccccc3C(=O)N2Cc2ccccc2)cc1 (stereo not drawn)	-39*	-4	-1	-2	4
CCOc1ccc(CCNc2nc3c(c(=O)n(C)c(=O)n3C)n2CC)cc1OCC	-31*	-10	-3	-2	6
COc1cc(/C=N/NC(=O)c2ccc(N)cc2)ccc1OC(=O)c1cccc(C)c1	-41*	2	0	-5	4
